{"source": "the supplement of paper PMC8728848", "binders": {"B1": {"name": "Morniga (Morus nigra) (protein)", "chain": "MAGTSTNTQTTGTSQTVEVGLWGGPGGNAWDDGSYTGIREINLSHGDAIGAFSVIYDLNGQPFTGPTHPGNEPSFKTVKITLDFPNEFLVSVSGYTGVLPRLATGKDVIRSLTFKTNKKTYGPYGKEEGTPFSLPIENGLIVGFKGRSGFVVDAIGVHLS"}}, "assay_in_all_cases": "glycan array binding signal (z-score within array); higher = stronger binding", "details_in_all_cases": "glycan notation: IUPAC condensed, linker removed", "key": {"[1]": {"target": "Fuc(a1-2)Gal(b1-3)GalNAc(b1-4)[Neu5Ac(a2-3)]Gal(b1-4)Glc", "procedure,_shortened": "(§1)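 Columns mapping to the same glycan were averaged after glycan names were converted to IUPAC-condensed notation. The data come from 3228 arrays in the Consortium for Functional Glycomics database, limited to those with an available protein sequence. Binding is reported as a within-array Z-score averaged across arrays of one protein sequence and across linkers.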"}, "[2]": {"target": "Fuc(a1-2)Gal(b1-3)GlcNAc6S", "procedure,_shortened": "as §1"}, "[3]": {"target": "Fuc(a1-2)Gal(b1-3)[Fuc(a1-4)]GlcNAc(b1-2)Man(a1-3)[Fuc(a1-2)Gal(b1-3)[Fuc(a1-4)]GlcNAc(b1-2)Man(a1-6)]Man(b1-4)GlcNAc(b1-4)GlcNAc", "procedure,_shortened": "as §1"}, "[4]": {"target": "Fuc(a1-2)[Gal(a1-3)]Gal(b1-3)GlcNAc", "procedure,_shortened": "as §1"}, "[5]": {"target": "Fuc(a1-2)[Gal(a1-3)]Gal(b1-4)[Fuc(a1-3)]GlcNAc(b1-3)GalNAc", "procedure,_shortened": "as §1"}, "[6]": {"target": "Fuc(a1-2)[GalNAc(a1-4)]Gal(b1-4)GlcNAc", "procedure,_shortened": "as §1"}, "[7]": {"target": "Fuc(a1-3)[Gal(b1-4)]GlcNAc(b1-2)Man(a1-3)[Fuc(a1-3)[Gal(b1-4)]GlcNAc(b1-2)Man(a1-6)]Man(b1-4)GlcNAc(b1-4)[Fuc(a1-6)]GlcNAc", "procedure,_shortened": "as §1"}, "[8]": {"target": "Fuc(a1-3)[Gal3S(b1-4)]GlcNAc6S", "procedure,_shortened": "as §1"}, "[9]": {"target": "Gal(a1-3)Gal(b1-4)[Fuc(a1-3)]GlcNAc(b1-2)Man(a1-3)[Gal(a1-3)Gal(b1-4)[Fuc(a1-3)]GlcNAc(b1-2)Man(a1-6)]Man(b1-4)GlcNAc(b1-4)GlcNAc", "procedure,_shortened": "as §1"}, "[10]": {"target": "Gal(a1-4)Gal(b1-4)GlcNAc(b1-3)Gal(b1-4)Glc", "procedure,_shortened": "as §1"}, "[11]": {"target": "Gal(b1-3)Gal(b1-4)GlcNAc(b1-2)Man(a1-3)[Gal(b1-3)Gal(b1-4)GlcNAc(b1-2)Man(a1-6)]Man(b1-4)GlcNAc(b1-4)GlcNAc", "procedure,_shortened": "as §1"}, "[12]": {"target": "Gal(b1-4)GlcNAc(b1-2)Man(a1-3)Man(b1-4)GlcNAc(b1-4)GlcNAc", "procedure,_shortened": "as §1"}, "[13]": {"target": "Gal(b1-4)GlcNAc(b1-2)Man(a1-3)[Gal(b1-4)GlcNAc(b1-2)][GlcNAc(b1-4)]Man(b1-4)GlcNAc(b1-4)GlcNAc", "procedure,_shortened": "as §1"}, "[14]": {"target": "Gal(b1-4)GlcNAc(b1-2)Man(a1-3)[Man(a1-6)]Man(b1-4)GlcNAc(b1-4)GlcNAc", "procedure,_shortened": "as §1"}, "[15]": {"target": "Gal(b1-4)GlcNAc(b1-2)Man(a1-6)[Man(a1-3)]Man(b1-4)GlcNAc(b1-4)GlcNAc", "procedure,_shortened": "as §1"}, "[16]": {"target": "Gal(b1-4)GlcNAc(b1-2)[Gal(b1-4)GlcNAc(b1-6)]Man(a1-6)[Gal(b1-4)GlcNAc(b1-2)Man(a1-3)]Man(b1-4)GlcNAc(b1-4)[Fuc(a1-6)]GlcNAc", "procedure,_shortened": "as §1"}, "[17]": {"target": "Gal(b1-6)Gal", "procedure,_shortened": "as §1"}, "[18]": {"target": "Gal3S6S(b1-4)GlcNAc6S", "procedure,_shortened": "as §1"}, "[19]": {"target": "Gal6S(b1-3)GlcNAc", "procedure,_shortened": "as §1"}, "[20]": {"target": "Gal6S(b1-4)GlcNAc6S", "procedure,_shortened": "as §1"}, "[21]": {"target": "GalNAc(b1-3)GalNAc", "procedure,_shortened": "as §1"}, "[22]": {"target": "GlcA(b1-3)Gal", "procedure,_shortened": "as §1"}, "[23]": {"target": "GlcNAc(a1-4)Gal(b1-4)GlcNAc", "procedure,_shortened": "as §1"}, "[24]": {"target": "GlcNAc(a1-4)Gal(b1-4)GlcNAc(b1-3)Gal(b1-4)GlcNAc(b1-3)Gal(b1-4)GlcNAc", "procedure,_shortened": "as §1"}, "[25]": {"target": "GlcNAc(b1-4)GlcNAc(b1-4)GlcNAc(b1-4)GlcNAc(b1-4)GlcNAc", "procedure,_shortened": "as §1"}, "[26]": {"target": "Man(a1-2)Man(a1-3)[Man(a1-2)Man(a1-6)]Man(a1-6)[Man(a1-2)Man(a1-2)Man(a1-3)]Man", "procedure,_shortened": "as §1"}, "[27]": {"target": "Man(a1-3)[Man(a1-6)]Man(a1-6)[Man(a1-2)Man(a1-3)]Man(b1-4)GlcNAc(b1-4)GlcNAc", "procedure,_shortened": "as §1"}, "[28]": {"target": "Man(a1-3)[Man(a1-6)]Man(b1-4)GlcNAc(b1-4)GlcNAc", "procedure,_shortened": "as §1"}, "[29]": {"target": "Man(a1-3)[Man(a1-6)]Man(b1-4)GlcNAc(b1-4)[Fuc(a1-6)]GlcNAc", "procedure,_shortened": "as §1"}, "[30]": {"target": "Neu5Ac(a2-3)Gal(b1-3)GlcNAc(b1-3)Gal(b1-3)GlcNAc", "procedure,_shortened": "as §1"}, "[31]": {"target": "Neu5Ac(a2-3)Gal(b1-3)GlcNAc(b1-6)GalNAc", "procedure,_shortened": "as §1"}, "[32]": {"target": "Neu5Ac(a2-3)Gal(b1-4)GlcNAc(b1-2)Man(a1-3)[Neu5Ac(a2-6)Gal(b1-4)GlcNAc(b1-2)Man(a1-6)]Man(b1-4)GlcNAc(b1-4)GlcNAc", "procedure,_shortened": "as §1"}, "[33]": {"target": "Neu5Ac(a2-3)Gal(b1-4)GlcNAc(b1-3)Gal(b1-3)GlcNAc", "procedure,_shortened": "as §1"}, "[34]": {"target": "Neu5Ac(a2-3)Gal(b1-4)GlcNAc(b1-3)Gal(b1-4)GlcNAc(b1-3)Gal(b1-4)GlcNAc", "procedure,_shortened": "as §1"}, "[35]": {"target": "Neu5Ac(a2-6)Gal(b1-4)GlcNAc(b1-2)Man(a1-3)Man(b1-4)GlcNAc(b1-4)GlcNAc", "procedure,_shortened": "as §1"}, "[36]": {"target": "Neu5Ac(a2-6)Gal(b1-4)GlcNAc(b1-2)Man(a1-6)[Gal(b1-4)GlcNAc(b1-2)Man(a1-3)]Man(b1-4)GlcNAc(b1-4)GlcNAc", "procedure,_shortened": "as §1"}, "[37]": {"target": "Neu5Ac(a2-6)Gal(b1-4)GlcNAc(b1-2)Man(a1-6)[Man(a1-3)]Man(b1-4)GlcNAc(b1-4)GlcNAc", "procedure,_shortened": "as §1"}, "[38]": {"target": "Neu5Ac(a2-8)Neu5Ac(a2-8)Neu5Ac(a2-3)Gal(b1-4)Glc", "procedure,_shortened": "as §1"}}, "note": "Shown is part of a subset that was picked to be rich in the strongest signals.", "data": [{"binder": "B1", "values": [{"measurement": "glycan array binding signal (z-score)", "setting": "[1]", "value": -0.335}, {"measurement": "glycan array binding signal (z-score)", "setting": "[2]", "value": -0.321}, {"measurement": "glycan array binding signal (z-score)", "setting": "[3]", "value": -0.19}, {"measurement": "glycan array binding signal (z-score)", "setting": "[4]", "value": -0.332}, {"measurement": "glycan array binding signal (z-score)", "setting": "[5]", "value": -0.329}, {"measurement": "glycan array binding signal (z-score)", "setting": "[6]", "value": -0.34}, {"measurement": "glycan array binding signal (z-score)", "setting": "[7]", "value": -0.304}, {"measurement": "glycan array binding signal (z-score)", "setting": "[8]", "value": -0.324}, {"measurement": "glycan array binding signal (z-score)", "setting": "[9]", "value": 0.347}, {"measurement": "glycan array binding signal (z-score)", "setting": "[10]", "value": -0.341}, {"measurement": "glycan array binding signal (z-score)", "setting": "[11]", "value": 4.04}, {"measurement": "glycan array binding signal (z-score)", "setting": "[12]", "value": 4.3}, {"measurement": "glycan array binding signal (z-score)", "setting": "[13]", "value": 1.41}, {"measurement": "glycan array binding signal (z-score)", "setting": "[14]", "value": 4.49}, {"measurement": "glycan array binding signal (z-score)", "setting": "[15]", "value": 4.24}, {"measurement": "glycan array binding signal (z-score)", "setting": "[16]", "value": 1.6}, {"measurement": "glycan array binding signal (z-score)", "setting": "[17]", "value": -0.326}, {"measurement": "glycan array binding signal (z-score)", "setting": "[18]", "value": -0.316}, {"measurement": "glycan array binding signal (z-score)", "setting": "[19]", "value": -0.338}, {"measurement": "glycan array binding signal (z-score)", "setting": "[20]", "value": -0.337}, {"measurement": "glycan array binding signal (z-score)", "setting": "[21]", "value": -0.327}, {"measurement": "glycan array binding signal (z-score)", "setting": "[22]", "value": -0.333}, {"measurement": "glycan array binding signal (z-score)", "setting": "[23]", "value": -0.296}, {"measurement": "glycan array binding signal (z-score)", "setting": "[24]", "value": -0.327}, {"measurement": "glycan array binding signal (z-score)", "setting": "[25]", "value": -0.335}, {"measurement": "glycan array binding signal (z-score)", "setting": "[26]", "value": -0.327}, {"measurement": "glycan array binding signal (z-score)", "setting": "[27]", "value": 4.19}, {"measurement": "glycan array binding signal (z-score)", "setting": "[28]", "value": 5.03}, {"measurement": "glycan array binding signal (z-score)", "setting": "[29]", "value": 4.02}, {"measurement": "glycan array binding signal (z-score)", "setting": "[30]", "value": -0.332}, {"measurement": "glycan array binding signal (z-score)", "setting": "[31]", "value": -0.299}, {"measurement": "glycan array binding signal (z-score)", "setting": "[32]", "value": 2.56}, {"measurement": "glycan array binding signal (z-score)", "setting": "[33]", "value": -0.325}, {"measurement": "glycan array binding signal (z-score)", "setting": "[34]", "value": -0.342}, {"measurement": "glycan array binding signal (z-score)", "setting": "[35]", "value": 3.66}, {"measurement": "glycan array binding signal (z-score)", "setting": "[36]", "value": 3.24}, {"measurement": "glycan array binding signal (z-score)", "setting": "[37]", "value": 4.66}, {"measurement": "glycan array binding signal (z-score)", "setting": "[38]", "value": -0.334}]}]}
